The sample as a whole holds a higher share of hits than the screen did.
CBX7 inh: CBX7 chromodomain binding inhibitors, primary screen, biochemical, AlphaScreen | actives 1.1% (n = 66,000) | normalised signal (fraction of DMSO) (test concentration not listed) | AID 1224903, 2016 | Chromobox protein homolog 7 (Homo sapiens), O95931 | AlphaScreen His6-CBX7 / biotin-H3K27me3 peptide binding; active compounds read low; in the data active = normalised signal below about 0.5
Target sequence (O95931 whole entry, looked up): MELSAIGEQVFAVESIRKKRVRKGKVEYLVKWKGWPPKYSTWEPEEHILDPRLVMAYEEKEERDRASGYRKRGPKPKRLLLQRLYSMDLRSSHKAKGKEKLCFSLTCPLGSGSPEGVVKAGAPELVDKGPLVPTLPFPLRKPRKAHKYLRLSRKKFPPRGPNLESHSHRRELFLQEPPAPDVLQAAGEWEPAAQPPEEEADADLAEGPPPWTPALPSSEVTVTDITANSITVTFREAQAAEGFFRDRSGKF
* = called active by the depositor; ! = a repeat was not active.

Results for COc1ccc(NC(=O)[C@H](Cc2ccccc2)N2Cc3ccccc3C2=O)cc1OC ?
CBX7 inh: 0.42*

How did COc1ccc(Nc2c(-c3ccc(C)cc3)nc3sccn23)cc1OC do in these assays?
CBX7 inh: 0.77

What do the screens show for `Cc1ccc(-c2csc(Nc3ccc(Cl)cc3)n2)cc1C`?
CBX7 inh: 0.31*!

What do the screens show for `Cc1ccc(C(=O)Nc2ccc(NC(=O)c3ccccc3)cc2)cc1S(=O)(=O)N1CCCCC1`?
CBX7 inh: 1.4

What do the screens show for `CCn1c(=O)c(C(=O)NC(C)c2ccccc2)c(O)c2ccccc21` (stereo unspecified)?
CBX7 inh: 1.4

What do the screens show for `COc1cccc(OCC(O)CN2CCOCC2)c1` (stereo unspecified)?
CBX7 inh: 1.1

How did COc1ccc(CC(=O)Nc2c(-c3cccs3)nc3ccccn23)cc1 do in these assays?
CBX7 inh: 0.95

How did CC1CCc2cc(F)ccc2N1C(=O)CCCN1C(=O)c2cccnc2C1=O (stereo unspecified) do in these assays?
CBX7 inh: 0.47*

How did O=C1c2ccccc2C(Nc2cccnc2)N1c1cccnc1 (stereo unspecified) do in these assays?
CBX7 inh: 0.069*

What do the screens show for `O=C(Cc1ccc(F)cc1)Nc1c2c(nn1-c1cccc(Cl)c1)CS(=O)(=O)C2`?
CBX7 inh: 1

What do the screens show for `Cc1cccc2nc(-c3ccc(Cl)cc3)c(Nc3ccc4c(c3)OCO4)n12`?
CBX7 inh: 0.68

What do the screens show for `COC(=O)c1c[nH]n2c(NC3CCCCC3)c(-c3ccc(F)cc3)nc12`?
CBX7 inh: 0.55

What do the screens show for `COc1ccc(CN2CC(C(=O)NCc3ccccn3)CC2=O)cc1` (stereo unspecified)?
CBX7 inh: 0.37*

What do the screens show for `CCN1CCN(CCCNC(=O)Cn2nc(Cc3ccncc3)c3ccccc3c2=O)CC1`?
CBX7 inh: 0.98

What do the screens show for `COC(=O)c1c[nH]n2c(=O)c(Cc3cccc(Cl)c3)c(C)nc12`?
CBX7 inh: 0.98

Results for COCCN(CCOC)S(=O)(=O)c1ccc(C(=O)Nc2nc(-c3ccc(OC)cc3)cs2)cc1 ?
CBX7 inh: 1

Results for COc1ccccc1-n1cnc2cc(NCc3ccc(N(C)C)cc3)ccc21 ?
CBX7 inh: 0.24*

What do the screens show for `Cc1cccc(-c2nc(C(=O)NC(C)CCc3ccccc3)c(C)o2)c1` (stereo unspecified)?
CBX7 inh: 0.89

What do the screens show for `COc1ccc(CN2C(=O)c3cccnc3C2O)cc1` (stereo unspecified)?
CBX7 inh: 0.01*

What do the screens show for `COc1ccccc1CNC(=O)C1CCCN(S(=O)(=O)c2ccc(C)cc2)C1` (stereo unspecified)?
CBX7 inh: 1

What do the screens show for `C=CCN(CC=C)S(=O)(=O)c1ccc(C(=O)Nc2nnc(COC)o2)cc1`?
CBX7 inh: 0.069*

What do the screens show for `COc1ccc(CCC(=O)Nc2ccc(-c3noc(Cc4ccc(OC)cc4)n3)cc2)cc1`?
CBX7 inh: 0.98

What do the screens show for `CCCCOc1ccc(C(=O)Nc2nnc(-c3ccccc3OC)s2)cc1`?
CBX7 inh: 1.2

Results for Cc1n[nH]c(C)c1CCCCCCOc1ccc(F)cc1 ?
CBX7 inh: 1

What do the screens show for `COc1cccc(NC(=O)COc2ccc(N3CC(C(=O)NCCc4ccccc4)CC3=O)cc2)c1` (stereo unspecified)?
CBX7 inh: 1.1

What do the screens show for `COc1ccc(-c2nc(-c3cccs3)c(-c3cccs3)[nH]2)cc1OC`?
CBX7 inh: 0.45*

What do the screens show for `Cc1ccccc1NC(=O)C1CCN(S(=O)(=O)c2ccc3c(c2)CCC(=O)N3)CC1`?
CBX7 inh: 1

How did CCOC(=O)c1cc(C)sc1NC(=O)c1cccc(Br)c1 do in these assays?
CBX7 inh: 1.2

What do the screens show for `COc1ccccc1NC(=O)CSc1nccn1-c1cccc(Cl)c1`?
CBX7 inh: 0.97

How did CCOC(=O)c1ccccc1NC(=O)c1sc2ncn(Cc3ccccc3Cl)c(=O)c2c1C do in these assays?
CBX7 inh: 1.1

How did c1ccn2c(Nc3ccc4c(c3)OCCO4)c(-c3ccc(N4CCOCC4)cc3)nc2c1 do in these assays?
CBX7 inh: 1

What do the screens show for `CC1=Nc2cc(C(=O)NCC3CCCO3)ccc2Sc2ccccc21` (stereo unspecified)?
CBX7 inh: 0.91

Results for CCOc1ccccc1CN(CCc1ccc2c(c1)OCO2)Cc1ccccn1 ?
CBX7 inh: 0.069*

Results for O=C(c1ccncc1)c1c(Nc2ccc(F)cc2)[nH]c(=O)c2ccccc12 ?
CBX7 inh: 0.94

What do the screens show for `CSCC[C@@H](C(=O)Nc1ccc2c(c1)OCO2)N1Cc2ccccc2C1=O`?
CBX7 inh: 0.62

What do the screens show for `Cc1c(NC(=O)c2ccccc2F)cccc1-c1nc2ccccc2s1`?
CBX7 inh: 1.1

What do the screens show for `Cc1ccc(CCNC(=O)c2ccc3c(c2)N(Cc2ccc(F)cc2)C(=O)c2ccccc2S3=O)cc1` (stereo unspecified)?
CBX7 inh: 1

What do the screens show for `Clc1ccc(Cl)c(Nc2nc(-c3ccc(-c4ccccc4)cc3)cs2)c1`?
CBX7 inh: 0.91

How did CC(C)CCNC(=O)c1ccc2nc(-c3ccco3)c(-c3ccco3)nc2c1 do in these assays?
CBX7 inh: 0.66

How did O=C(c1ccccc1)c1ccc(-c2[nH]c(-c3cccc(F)c3)nc2-c2ccccc2)cc1 do in these assays?
CBX7 inh: 0.94

How did Cc1ccc(CNC(=O)CN2C(=O)COc3ccc(C(C)(C)C)cc32)cc1 do in these assays?
CBX7 inh: 1.1

How did COc1ccc(C2c3[nH]c4ccccc4c3CCN2C(=O)c2ccc(Cl)c(Cl)c2)cc1 (stereo unspecified) do in these assays?
CBX7 inh: 0.75

How did Cc1cc(NS(=O)(=O)c2ccc(N3CCCC3=O)cc2)no1 do in these assays?
CBX7 inh: 1.2

Results for c1ccc(-c2nc3ccccn3c2Nc2ccc3c(c2)OCCO3)cc1 ?
CBX7 inh: 1.3

How did COc1ccc(-c2nc(-c3ccccc3)c(-c3ccccc3)[nH]2)cc1O do in these assays?
CBX7 inh: 0.92

What do the screens show for `CC(C)c1ccc(C2c3c(-c4ccccc4)n[nH]c3C(=O)N2c2ccccc2)cc1` (stereo unspecified)?
CBX7 inh: 0.84

How did Cc1ccccc1OCc1nc(C#N)c(NCc2ccc3c(c2)OCO3)o1 do in these assays?
CBX7 inh: 0.91

What do the screens show for `CC(C)(C)NCC(=O)Nc1c2c(nc3c1CCC3)CCCC2`?
CBX7 inh: 1

How did COc1ccc(NC2c3ccccc3C(=O)N2c2ccc(Cl)cc2)cc1OC (stereo unspecified) do in these assays?
CBX7 inh: 0.54

What do the screens show for `Cc1ccc(OCC(O)Cn2cnc3cc(C)c(C)cc32)cc1` (stereo unspecified)?
CBX7 inh: 0.072*

Results for COc1ccc(S(=O)(=O)NCCc2c(C)[nH]c3ccc(C)cc23)cc1 ?
CBX7 inh: 0.45*

Results for COc1ccc(N2C(=O)CCC(C(=O)Nc3ccc(F)cc3)C2c2ccc(F)cc2)cc1 (stereo unspecified) ?
CBX7 inh: 1.1

How did O=C(Nc1ccc2oc(-c3ccccc3Cl)nc2c1)c1cncc(Br)c1 do in these assays?
CBX7 inh: 1

What do the screens show for `O=C(Nc1nonc1C(=O)c1ccccc1)c1ccccc1F`?
CBX7 inh: 0.98

How did CN(C)c1ccc(Nc2nc(-c3ccccc3)cs2)cc1 do in these assays?
CBX7 inh: 0.34*

What do the screens show for `CC(C)(C)n1cnc2cc(NCc3ccccc3Cl)ccc21`?
CBX7 inh: 0.4*

How did CC1(C)Nc2ccccc2N(CC(=O)N2CCOCC2)C1=O do in these assays?
CBX7 inh: 1

Results for COc1cccc(CNc2ccc3c(c2)nc(C)n3C)c1OC ?
CBX7 inh: 0.84

Source: PubChem BioAssay (Bradner/Qi Labs at DFCI)
